Screening results as filed in PubChem BioAssay.
This is a sample that favours compounds with a hit; in the whole collection about 2.7% have one here.
KKLEB cytotox = CF airway cell cytotoxicity counter-screen; KKLEB CF airway cells viability, ATPlite luminescence, overnight; hits give low values; cells stimulated with P. aeruginosa culture filtrate; activity change (cytotoxicity), % at 5 µM; 0.36% of 360,000 active;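 active = corrected activity change at or below -50% at 5 µM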
Shn3 3UTR inh = reduces Shn3 3'UTR luciferase signal in osteoblasts | inhibition, % at 12.5 µM | AID 588674 | Clone20 osteoblast Shn3 3'UTR firefly luciferase, 24 h | 0.52% of 360,000 active;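 active = mean inhibition of at least 75% with every replicate also reaching 75%; inconclusive = mean inhibition at least 75% but some replicate below; inactive = mean inhibition below 75%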;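 also: 0% = median of neutral control wells and 100% = pilot-screen positive control compound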
MITF TRPM1 inh = reduces MITF-dependent TRPM1 promoter luciferase signal; SK-MEL-5 TRPM1 promoter luciferase, 24 h; inhibition, % at 12.5 µM; 0.83% of 330,000 active; AID 488899;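 active = mean inhibition across replicates of 60% or more, whatever share of single replicates reaches that level; inconclusive = some that reach 60%, reason not given; inactive = mean inhibition across replicates below 60%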
HIF-2a block = HIF-2a inhibition | 786-0 RCC cells HIF-2a reporter, luciferase luminescence, overnight | inhibition, % at 18.8 µM | 0.72% of 360,000 active;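 active = inhibition of the luminescence signal of 40% or more relative to plate controls, in a single-dose primary screen at 18.75 µM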
Peg3 prom inh = Peg3 promoter activity inhibition. 1.7% of 360,000 active. AID 588405. inhibition, % at 20 µM. HeLa PEG-Prom luciferase reporter, luminescence, overnight;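 active = inhibition of at least 50% at 20 µM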
CF NFkB inh = blocks PAF-induced NF-kB reporter in cystic fibrosis cells | KKLEB NF-kB-GFP reporter, GFP fluorescence overnight | inhibition, % at 5 µM | 0.86% of 360,000 active | AID 588850;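 active = at least 50% inhibition at 5 µM, scaled per plate between neutral and stimulator controls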;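 also: PAF is a Pseudomonas aeruginosa culture filtrate used as stimulus; plate controls were PAF-stimulated DMSO wells for no effect and unstimulated DMSO wells for full effect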
Mdm2-MdmX confirm = Mdm2/MdmX (human) interaction inhibition, confirmed; shares compounds with HIF-2a block; SaOS-2 split-luciferase Mdm2/MdmX complementation, luminescence; inhibition, % at 8 µM; 99% of 740 active; AID 504601;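 active = mean inhibition of the luminescence signal across two replicates at or above 26 percent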
Target sequence (O15151 whole entry, looked up): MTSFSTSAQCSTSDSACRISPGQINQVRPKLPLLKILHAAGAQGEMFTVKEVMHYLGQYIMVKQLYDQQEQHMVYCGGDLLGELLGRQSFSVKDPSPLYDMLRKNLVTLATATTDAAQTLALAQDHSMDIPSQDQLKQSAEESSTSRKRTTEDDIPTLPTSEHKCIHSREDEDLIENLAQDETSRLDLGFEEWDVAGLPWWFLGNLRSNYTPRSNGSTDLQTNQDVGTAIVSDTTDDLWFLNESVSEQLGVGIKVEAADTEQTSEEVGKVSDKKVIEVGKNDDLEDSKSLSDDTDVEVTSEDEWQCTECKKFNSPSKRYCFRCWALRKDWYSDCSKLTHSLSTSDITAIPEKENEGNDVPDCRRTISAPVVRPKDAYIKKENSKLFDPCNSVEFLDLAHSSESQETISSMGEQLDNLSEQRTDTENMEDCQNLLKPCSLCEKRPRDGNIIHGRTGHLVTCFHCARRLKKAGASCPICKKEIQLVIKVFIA
Target sequence (Q00987 whole entry, looked up): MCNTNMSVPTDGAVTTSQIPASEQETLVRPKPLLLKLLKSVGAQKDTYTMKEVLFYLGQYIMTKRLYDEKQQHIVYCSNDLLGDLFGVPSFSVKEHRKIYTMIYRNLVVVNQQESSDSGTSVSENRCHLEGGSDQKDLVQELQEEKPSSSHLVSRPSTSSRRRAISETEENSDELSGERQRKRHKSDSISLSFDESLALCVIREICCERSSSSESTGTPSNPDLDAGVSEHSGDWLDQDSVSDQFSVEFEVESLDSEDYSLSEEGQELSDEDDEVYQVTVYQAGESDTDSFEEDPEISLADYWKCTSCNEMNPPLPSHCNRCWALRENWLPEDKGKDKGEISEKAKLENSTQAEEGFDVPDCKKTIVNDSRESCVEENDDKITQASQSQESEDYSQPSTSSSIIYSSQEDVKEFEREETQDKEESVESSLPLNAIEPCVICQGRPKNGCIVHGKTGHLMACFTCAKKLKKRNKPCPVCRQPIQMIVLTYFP
HIF-2a conf = confirmation of HIF-2a inhibitors; shares compounds with HIF-2a block; 786-0 RCC cells, HIF-2a luciferase reporter luminescence, overnight; inhibition, % at 18.8 µM; 56% of 1,800 active; AID 651580;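 active = mean inhibition across four replicates of at least 40 percent at the single tested concentration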
HIF-1a cs = counter-screen for HIF-2a inhibitors: HIF-1a inhibition in MiaPaCa-2 cells. shares compounds with HIF-2a block. MiaPaCa-2 HIF-1a luciferase reporter, desferoxamine, overnight. inhibition, % at 18.8 µM. 72% of 1,800 active. AID 651589;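 active = mean inhibition of the reporter signal across four replicates at the single tested dose of 50% or more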
* hit, by the source's call; ? = inconclusive; . = no result given.

SMILES	KKLEB cytotox	Shn3 3UTR inh	MITF TRPM1 inh	HIF-2a block	Peg3 prom inh	CF NFkB inh	HIF-2a conf	HIF-1a cs	others
Cc1cccc(NC(=O)CNC(=O)Cn2ncc(Cl)c(Cl)c2=O)c1C	-61.2*	46.0	84.7*	83.7*	94.8*	91.7*	.	.	Mdm2-MdmX confirm=103.2*
O=C1Nc2cc(C(=O)NCCCN3CCOCC3)ccc2S/C1=C/c1ccccc1F	-8.3	-15.0	-0.5	-2.7	16.1	12.5	.	.
COc1cc(C=CC(=O)c2ccccc2)cc(OC)c1OC	-7.4	-4.1	.	37.5*	97.5*	34.3	33.7	95.1*
CC(=O)Nc1ccc(C(=O)N2CCCCC2c2cc(C(=O)NC(C)C)no2)cc1 (stereo unspecified)	-5.9	-16.8	.	-0.7	-2.5	-44.1	.	.
CCOC(=O)[C@]12CCCC=C1N(Cc1ccc(Cl)cc1Cl)C(=O)[C@H](CC(=O)NCCc1ccccc1OC)C2	.	.	.	-22.9	.	.	.	.
Cn1c(=O)n(C)c2cc(CNC(=O)[C@H]3O[C@@H](n4ccc(=O)[nH]c4=O)[C@H](O)[C@@H]3O)ccc21	-5.8	-0.1	.	8.1	11.1	3.7	.	.
C=CC(C)(C)c1c(O)c(CC=C(C)C)c(O)c2c(=O)c3ccc(O)c(O)c3oc12	-7.2	88.9*	.	10.4	61.0*	54.3*	.	.	Mdm2-MdmX confirm=97.2*
O=C(Nc1cccc(S(=O)(=O)N2CCCCC2)c1)c1ccc([N+](=O)[O-])o1	-13.9	69.5	80.1*	64.0*	53.3*	88.4*	34.0	104.2*
COc1ccc(NC(=O)c2cc(-c3cc(F)ccc3OC(C)C)n[nH]2)c(C)c1	-3.2	12.5	.	8.5	14.3	-7.8	.	.
O=C(NCc1ccccc1)C1c2ccccc2OCC(=O)N1CCc1c[nH]c2ccccc12 (stereo unspecified)	.	.	.	6.3	.	.	.	.
CCC(C)C(=O)Nc1nc(C)c(-c2csc(Nc3ccccc3OC)n2)s1 (stereo unspecified)	4.9	45.0	-1.6	18.4	-3.9	10.8	.	.
Cc1cccc(NC(=O)CNC(=O)CSc2ncccn2)c1C	-5.3	-47.8	1.6	2.2	0.6	13.4	.	.
CN1CCN(c2ccc(NC(=O)c3ccc([N+](=O)[O-])o3)cc2Cl)CC1	0.0	89.7*	78.7*	57.4*	100.1*	80.3*	55.8*	58.8*
COc1ccccc1CNc1nc(NCc2ccc(NC(C)=O)cc2)c2sccc2n1	-20.0	-2.7	.	56.6*	72.5*	-27.0	13.9	70.3*
COc1ccc2nc(N3CCCCC3)c(/C=C3\SC(=S)NC3=O)cc2c1	-39.5	-20.4	9.5	-17.4	36.7	46.6	.	.
CCOC(=O)C(CC)(CC)C(=O)/C=C/c1ccc(Br)cc1	-15.0	31.2	15.2	58.2*	74.7*	8.8	26.3	106.0*
CCOc1ccccc1C(=O)Nc1ccc2nc(N3CCN(c4ncccn4)CC3)cc(C)c2c1	.	.	.	.	.	.	.	.	Mdm2-MdmX confirm=98.0*
O=C(CCl)Nc1ccc(-c2ccccc2)cc1	-16.1	44.9	65.1*	15.4	104.4*	33.2	.	.	Mdm2-MdmX confirm=102.2*
CCc1ccc2nc(N(CCCN(C)C)C(=O)c3ccc(S(=O)(=O)N4CCCC4)cc3)sc2c1	-11.5	11.1	-15.5	-9.1	-55.4	-7.0	.	.
Cc1cc(Br)cn2c(Cc3ccsc3)c(-c3ccc(F)cc3)nc12	-13.6	-6.1	.	3.8	21.0	49.5	.	.
CC(=O)C(=Cc1ccc(Cl)cc1)C(=O)c1ccccc1	-23.3	71.7	.	90.5*	98.8*	47.8	92.3*	105.2*
CCN(CC(=O)Nc1cccc(Br)c1)Cc1nc2ccccc2c(=O)[nH]1	-8.5	11.2	-7.8	41.6*	24.9	8.0	6.5	25.7
CC1=C(C(=O)Nc2ccc([N+](=O)[O-])cc2)C(c2cccc(C(F)(F)F)c2)NC(=S)N1c1ccccc1 (stereo unspecified)	-17.8	37.6	1.8	56.4*	87.7*	-1.9	-43.7	59.6*
COC(=O)[C@]12CCCCC=C1N(Cc1ccco1)C(=O)[C@H](CC(=O)NCC13CC4CC(CC(C4)C1)C3)C2	.	.	.	6.1	.	.	.	.
COc1ccc(-c2csc3ncnc(NCCCO)c23)cc1	-5.3	9.6	-3.4	41.0*	30.1	49.1	8.6	45.7
SMILES	KKLEB cytotox	Shn3 3UTR inh	MITF TRPM1 inh	HIF-2a block	Peg3 prom inh	CF NFkB inh	HIF-2a conf	HIF-1a cs	others
C/C(=N\Nc1cc(C)nc(-c2ccccc2O)n1)c1ccccc1O	-18.9	-14.8	-14.0	-50.6	27.4	80.4*	.	.	Mdm2-MdmX confirm=72.8*
CC(=O)Nc1nc2c(s1)CCc1ccccc1-2	-14.1	8.7	13.0	-44.6	-41.4	-47.9	.	.
Cc1ccc(C(=O)NC(=C(Cl)Cl)S(=O)(=O)c2ccccc2)cc1	-9.2	23.6	-16.7	88.7*	78.8*	-8.9	-17.3	24.8
C=CCNc1nc(NCCCN2CCCC2=O)c2sc(-c3ccccc3)cc2n1	-24.5	-14.8	.	-130.7	-14.6	26.9	.	.
COC(=O)COc1ccc(/C=N/NC(=O)c2ccc(N(Cc3ccccc3)S(C)(=O)=O)cc2)cc1	-9.7	14.8	5.6	64.4*	4.4	-4.4	18.5	-2.8
Cc1cc(N/N=C/c2ccc(N(C)C)cc2)c2ccccc2n1	2.2	1.3	-23.6	-120.4	25.7	-11.7	.	.
CCCCNC(=O)C1C(c2ccc(OC)cc2)=Nc2ccccc2N1C(=O)c1ccc2ncccc2c1 (stereo unspecified)	.	.	.	-85.4	.	.	.	.
CC1=NN(c2nc(-c3ccc(C)cc3)cs2)C(=O)C1N=Nc1ccc2ccccc2c1 (stereo unspecified)	-3.2	-0.9	11.8	-25.0	-14.0	-1.8	.	.
Cc1cc(C)nc(Nc2nc(C(N)Cc3ccc(F)cc3)cs2)n1 (stereo unspecified)	1.9	28.8	.	-6.1	-43.8	-0.8	.	.
CN(C)c1ccc(C(=S)NCc2ccco2)cc1	6.3	1.9	15.2	52.0*	37.8	-10.2	-13.3	-47.0
COc1ccc(N=C2S/C(=C\c3ccc(Cl)c([N+](=O)[O-])c3)C(=O)N2CCN(C)C)cc1	-14.5	46.7	14.1	79.2*	105.5*	49.7	3.9	101.4*
COc1ccc(/C=N/NC(=O)c2cccc([N+](=O)[O-])c2)c2ccccc12	-19.7	19.5	13.8	57.5*	21.3	30.6	1.2	23.6
CS(=O)(=O)c1nc(-c2ccc(Br)cc2)cc(-c2ccccc2)c1C#N	-66.2*	98.2*	6.4	97.2*	112.6*	80.5*	20.3	100.4*	Mdm2-MdmX confirm=103.2*
Cn1c(=O)c2cc(NC(=S)NC3CCCCC3)ccc2n1Cc1ccc(Cl)cc1	-10.4	14.1	.	-95.0	-7.0	9.4	.	.
